Bioassay records (PubChem)
Pf apPOL inh: Pf-apPOL inhibitors, biochemical, fluorescence | Plasmodium falciparum apicoplast DNA polymerase (apPOL) | Recombinant Pf-apPOL, molecular beacon fluorescence, 1.5 h | 0.25% of 210,000 active | inhibition, % at 10 µM
mHTT-CaM PPI inh: mutant huntingtin-calmodulin interaction inhibitors – biochemical, AlphaScreen, primary screen. AlphaScreen His-mHTT/GST-CaM binding, luminescence. inhibition, % at 15 µM. 3.6% of 190,000 active. AID 1671202, 2021;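 also: 0% = both proteins with DMSO and 100% = one protein alone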
Numbers without * were called inactive; nt = no result given; + = active, no number. This excerpt belongs to a sample that is enriched for hits. Rule as the data show it: active = inhibition above about 50%; inactive = the rest.

SMILES	Pf apPOL inh	mHTT-CaM PPI inh
O=C(NCCC1=CCCCC1)c1ncn[nH]1	-10	94*
O=C(CN(C1CCCCC1)S(=O)(=O)c1ccc(Br)cc1)NC1CC1	-7	1
COc1ccc(C(C)NC(=O)CN(c2ccc([N+](=O)[O-])cc2)S(=O)(=O)c2ccccc2)cc1 (configuration not stated)	1	13
Cc1ccc2[nH]c3c(c2c1)CCCC3NCc1ccc(F)cc1 (configuration not stated)	16	57*
O=C(CCC1CCCC1)N1CCc2nc(-c3ccc(F)cc3)ncc2C1	2	-21
O=C(NCCCc1ccccc1)c1sc2ccccc2c1Cl	-3	-32
CCC(=O)N1CCc2sc(S(=O)(=O)Nc3ccc(C)c(F)c3)cc2C1	-3	7
COc1ccc(C2Oc3ccccc3C3CC(c4ccc(C)o4)=NN32)cc1 (configuration not stated)	-7	60*
COc1ccc(NC(=O)N2CCC3(CC2)Nc2cc(F)ccc2-n2cccc23)cc1	-3	66*
COc1ccc(OC)c(CNC(=O)CN2N=C(c3ccc(Cl)cc3)CCC2=O)c1	-11	34
Cc1ccccc1/C=C1\C(=O)Nc2ccc(Br)cc21	-4	97*
Cc1ccc2ncn(C3CCN(C(=O)C(C)Oc4ccccc4)CC3)c2c1 (configuration not stated)	-4	9
CC(C)N(CC(O)COC1CC2CCC1(C)C2(C)C)C(C)C (configuration not stated)	-7	0
O=c1c(N=Cc2cccc([N+](=O)[O-])c2)cc2[nH]c3ccccc3c2n1-c1ccccc1	4	97*
CC(C)c1ccc(OCC(=O)N2CCOCC2)cc1	-8	-4
Nc1nnnn1/N=C/c1cc(Br)ccc1O	nt	+
CCOc1cc(C2Nc3cc(C)c(C)cc3NC3=C2C(=O)CC(C)(C)C3)cc(Cl)c1O (configuration not stated)	-6	53*
CC(=O)NCc1csc(C2CCN(S(=O)(=O)c3ccc(F)cc3)CC2)n1	1	-4
CCC(C)NC(=O)c1cc2n(n1)CCCC2 (configuration not stated)	0	-6
Cc1ccnc(NC(=O)CSc2ccccn2)c1	-28	nt
Cc1cccc(C2=NN(c3ccc(Br)cc3)[C@@H](C(=O)N3CCOC3=O)[C@@H]2c2ccccc2)c1	0	-78
O=C(Nc1ccc(Cl)cc1F)c1cc(S(=O)(=O)N2CCc3ccccc3C2)ccc1F	-3	33
Cn1c(C2CCN(C(=O)CCCc3ccccc3)C2)nc2cccnc21 (configuration not stated)	0	2
Cn1nc(-c2nc(-c3ccccc3)no2)c2c1CCN(C(=O)c1ccccc1)C2	0	52*
O=[N+]([O-])c1ccccc1CN1CCN(C/C=C/c2ccccc2)CC1	-2	29
SMILES	Pf apPOL inh	mHTT-CaM PPI inh
N#Cc1cccc(C(=O)N2CCCn3nc(-c4ccc(Cl)cc4)cc3C2)c1	0	55*
COc1ccc(CNCc2ccc3c(c2)OCO3)cc1Br	5	-1
COc1cc(/C=C2\C(=O)ON=C2C)ccc1OCc1ccccc1F	-4	41
Cc1c(C(=O)NC2CCCC2)oc2ccc(S(=O)(=O)N3CCC4(CC3)OCCO4)cc12	6	23
Cc1ccc(-c2nc3n(n2)C(=O)CC(c2ccco2)S3)cc1 (configuration not stated)	-2	5
CCNC(=O)N1CCCC(c2cccc(C(=O)NCc3ccc(N(C)C)cc3)c2)C1 (configuration not stated)	-4	54*
Cc1oc(C2CCC2)nc1C(=O)NCc1ccc2c(c1)OCO2	-2	-10
O=[N+]([O-])c1ccc(-c2ccc(N=Cc3ccccc3)cc2)cc1	19	-4
O=S(=O)(Nc1ccc2c(c1)oc1ccccc12)c1ccc2ccccc2c1	nt	77*
O=C(Nc1cccc(-c2ccc(N3CCCC3)nn2)c1)c1cc(-c2cccs2)[nH]n1	1	99*
O=[N+]([O-])c1ccc(N2CCCC2)cc1N1CCN(Cc2ccccc2)CC1	-4	53*
COc1cc(OC)cc(C2=NC3(CCCC3)N(C(=O)c3ccc(OC)c(OC)c3)C2=S)c1	-4	85*
Cc1nnc2c(NC(=O)c3ccncc3)cccn12	0	-7
NS(=O)(=O)c1ccc2[nH]c3c(c2c1)CCCC3	-10	3
O=[N+]([O-])c1ccc(Nc2nc(-c3ccccn3)cs2)cc1	5	48
Cc1nc(C(=O)NCc2ccc(N3CCCCC3)cc2)c(C)n1C1CCN(C)CC1	-7	44
CCOc1ccc(NC(=O)C2CCN(c3cc(=O)n(C)c(=O)n3CC)CC2)cc1	-2	61*
O=C(Cc1ccc(NC(=O)c2ccc(F)cc2F)cc1)NCc1cccs1	9	-10
O=C1C=CC(=Nc2ccc(Br)cc2)C=C1	-5	87*
Cc1nn(Cc2ccccc2Cl)c(C)c1NC(=O)c1noc2c1CCCCC2	-6	15
COc1nc(Nc2ccccc2-c2ccccc2)nc(OC)n1	0	2
COCCn1cc2c3c(cccc31)CN(C(=O)c1cc(F)cc(F)c1)CC2	-4	12
